This excerpt belongs to a sample that is enriched for hits.
Tb PYK inh: blocks Trypanosoma brucei pyruvate kinase | 410,000 tested, 0.12% active | Q57TT1 | Potency, µM (series often up to 76.8 µM), most hits filed as inhibitors | AID 624173 | TbPYK enzyme, Kinase-Glo Plus ATP luminescence, 45 min; also: nearly all actives have a fitted effect of over 50% in size
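Luminescence from Kinase-Glo Plus, added after a 45-minute room-temperature reaction, served as the end-point read-out. The enzyme and substrate were preincubated with compound before ADP (130 uM final) initiated turnover. Concentration-effect curves came from normalized qHTS data.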
LmPK inh: inhibitors of Leishmania mexicana pyruvate kinase | Q27686 | purified LmPK, Kinase-Glo ATP luminescence, 1 h | Potency, µM (top dose mostly 57.5 µM), most hits filed as inhibitors | 290,000 tested, 0.37% active
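Purified LmPK (0.1 nM) converted ADP (0.1 mM) to ATP with PEP (0.5 mM) in imidazole buffer pH 7.2 with KCl and MgCl2, 1 h at room temperature. ATP was read by Kinase-Glo luminescence; data normalized to uninhibited and no-enzyme controls.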
Shiga inhibitor: Shiga toxin inhibition; Vero cells, Shiga toxin protein synthesis inhibition reporter; 290,000 tested, 9.2% active; inhibition, % at 38.7 µM; in the data active = inhibition mostly above about 28%, no sharp cut-off; inactive = mostly below about 43%
CHX counter: affects cycloheximide protein synthesis inhibition readout, counter-screen | cell reporter, cycloheximide protein synthesis inhibition counterscreen | max response, % | 300,000 tested, 12% active; in the data active = max response mostly above about 13%, no sharp cut-off; inactive = mostly below about 14%; also: read at 38.3 µM for the half of the compounds with a filed dose
FBPA Giardia inh: Giardia lamblia aldolase inhibition. A8B2U2. purified Giardia FBPA. Potency, µM (titrated, usually from 59.6 µM), hits mostly inhibitors. 290,000 tested, 0.71% active; also: nearly all actives have a fitted effect of over 55% in size
Target sequence (A8B2U2 whole entry, looked up): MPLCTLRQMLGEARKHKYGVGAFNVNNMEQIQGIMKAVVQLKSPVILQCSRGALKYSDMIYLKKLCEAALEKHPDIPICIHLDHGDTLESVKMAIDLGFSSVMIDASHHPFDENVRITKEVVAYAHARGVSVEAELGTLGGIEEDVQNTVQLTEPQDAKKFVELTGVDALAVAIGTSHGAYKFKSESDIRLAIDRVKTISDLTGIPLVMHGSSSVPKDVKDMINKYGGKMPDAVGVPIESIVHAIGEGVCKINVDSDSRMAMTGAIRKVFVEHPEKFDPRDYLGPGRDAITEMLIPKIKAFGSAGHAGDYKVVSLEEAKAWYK
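40 nM FBPA preincubated 10 min at RT with compound (up to 57.5 uM final), then substrate plus GAPDH/TPI/NAD/arsenate coupling and diaphorase/resazurin added. Fluorescence read after 20 min at RT, 525/598 nm.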
RE007 growth inh: less growth of the S. pombe RE007 Vpr strain | S. pombe RE007 Vpr strain, BacTiter-Glo ATP luminescence, 24 h | Potency, µM (series often up to 92.2 µM), most hits filed as inhibitors | 360,000 tested, 0.21% active | AID 651644; active = well fitted falling curve with a large enough effect; inconclusive = small, poorly fitted or top-dose-only effect; inactive = no such curve, though single readings can be large or run the other way; also: nearly all actives have a fitted effect of over 50% in size
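Fission yeast strain RE007, carrying one chromosomally integrated HIV-1 vpr copy, was seeded at OD 0.01 in PMG+AL medium with 23 nL pinned compound. After 24 h at 30 °C and 99% humidity, viability was read by BacTiter-Glo luminescence.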
A number is an active result; i = inactive; ? = inconclusive; nt = not tested or not shown. Unless noted, calls follow the shape of the dose curve; as a rule, active = well fitted curve in the direction sought with a large enough effect; inconclusive = small, poorly fitted or top-dose-only effect, or another doubt; inactive = no such curve, though single readings can be large; an effect the other way counts as inactive or inconclusive.

SMILES	Tb PYK inh	LmPK inh	Shiga inhibitor	CHX counter	FBPA Giardia inh	RE007 growth inh
CCOC(=O)N=Nc1c2ccccc2c2nc3no[nH]c3nc12	i	i	i	i	1.6µM	5µM
Cc1cc(S(=O)(=O)NCc2ccccc2)ccc1OCC(=O)NCc1ccncc1	i	i	80	49	nt	i
O=C(Cn1cccc1C(=O)c1ccccc1)NCc1ccc(Cl)cc1	i	i	i	i	i	i
Oc1c(CN2CCN(c3ccccn3)CC2)cc(Cl)c2cccnc12	i	i	i	14	?	?
COc1nccnc1NS(=O)(=O)c1ccc(N/C=C2\CCCCC2=O)cc1	i	i	i	i	i	i
CN(Cc1ccccc1)C(=O)c1cccc(NC(=O)c2nsc3ccccc23)c1	i	nt	nt	nt	nt	nt
Cc1ccc(/C=C/C(=O)c2ccc(C)cc2)cc1	i	i	83	68	i	i
Cc1ccc(S(=O)(=O)Cc2cn3cccnc3n2)cc1	i	i	i	i	i	i
CCOc1ccc(S(=O)(=O)N(C)CC(=O)NCc2ccccn2)cc1Cl	i	i	i	i	i	i
Cc1ccc(Nc2ncnc3ccccc23)cc1	i	i	119	62	?	i
COc1ccc(OCCOCCOc2ccc(C)cc2[N+](=O)[O-])cc1	i	i	i	i	i	nt
COc1ccc(N2CCN(C(=O)c3ccc4nc(N5CCCCC5)sc4c3)CC2)cc1	i	i	44	53	i	i
O=C(Cn1cc(C(F)(F)F)cc(Cl)c1=O)NCCc1ccc(Cl)cc1Cl	i	i	i	i	i	i
O=C(Nc1ccc(OC(F)(F)C(F)F)c(NC(=O)c2ccc(F)cc2)c1)c1ccc(F)cc1	i	nt	nt	nt	nt	i
CCc1ccc(N2C(=O)CN(Cc3ccccc3)C2=S)cc1	i	i	i	i	i	i
COc1ccc(C(=O)/C=C/c2ccc(N(C)C)cc2)c(OC)c1	i	i	i	26	i	i
C=C(C)COc1ccc2oc(C)c(C(=O)OCCOC)c2c1	i	i	i	i	i	?
Cc1cccc(NC(=O)C(=O)NCC2CCCO2)c1 (centres undefined)	i	i	51.4	43.2	i	i
CCOc1ccc(CC(=O)NCCc2sc3nc(-c4ccc(F)cc4)nn3c2C)cc1	i	nt	nt	nt	nt	nt
Cc1ccc(CNC(=O)c2ccccc2N)cc1	i	i	i	i	i	i
c1ccc2c(c1)CCN(c1nc3cc4c(cc3s1)OCO4)C2	i	?	97	40	i	i
Cc1ccc(C)c(OCc2cc(C(=O)N(C)Cc3ccccn3)no2)c1	i	i	48.7	28.7	i	i
CC(C)c1ccc(NC(=O)Cc2cn(C)c3ccccc23)cc1	i	i	i	14	i	i
O=C(Cn1cccc1C(=O)c1ccccc1)NCc1cccc(Cl)c1	i	i	53	32	i	i
CC(C)c1cc(-c2nc(-c3cccc(Cl)c3)no2)n[nH]1	i	nt	nt	nt	nt	nt
SMILES	Tb PYK inh	LmPK inh	Shiga inhibitor	CHX counter	FBPA Giardia inh	RE007 growth inh
CCOc1ccc(N(CC(=O)Nc2ccc(C)c(C)c2)S(C)(=O)=O)cc1	i	i	107	78	i	i
O=C(c1ccccc1)c1ccc2nc(-c3ccc(NC(=O)c4ccccc4F)cc3)[nH]c2c1	i	i	34	i	i	i
CCCCN1C(=O)C(CC(=O)NCCCCc2ccccc2)CC(C(=O)N(C)C)=C1C (centres undefined)	i	nt	nt	nt	nt	i
O=C1c2ccccc2C(=O)N1CCc1ccccn1	i	i	i	15.7	i	i
O=C(NCc1cccc(F)c1)c1noc2c1CCCC2	i	i	54.3	39.0	i	?
Cc1ccc(CNC(=O)C2CCCN(S(=O)(=O)c3cn(C)cn3)C2)cc1 (centres undefined)	i	nt	nt	nt	nt	nt
Cc1ccc(NC(=O)c2ccc(OC(F)(F)F)cc2)cc1S(=O)(=O)N(C)C	i	i	i	12	i	i
O=C(Nc1ccc(C(=O)N2CCCCC2)cc1)[C@H]1O[C@@H](n2ccc(=O)[nH]c2=O)[C@H](O)[C@@H]1O	i	nt	nt	nt	nt	i
Cc1ccc2nc(SCc3cccc([N+](=O)[O-])c3)nc(C)c2c1	i	i	i	i	i	i
CCOC(=O)/C(=N\Nc1ccccc1)S(=O)(=O)c1ccccc1	i	i	i	i	i	i
CC1=C(C(=O)Nc2ccccc2)C(c2ccc(O)cc2)n2nc(-c3ccc(Cl)cc3)nc2N1 (centres undefined)	i	nt	nt	nt	nt	nt

Screening results deposited in PubChem by National Center for Advancing Translational Sciences (NCATS).
